Data reported in PubChem BioAssay AID434927 (Sanford-Burnham Center for Chemical Genomics, 2010).
Values without a mark were called inactive. Activity calls are given as the source filed them.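 How the source made its calls: active means inhibition above about 23% in any of six single-dose repeats (limit read from the data); inactive means the rest.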

molecular target: Intestinal-type alkaline phosphatase (Homo sapiens) (UniProt P09923); assay: human IAP inhibitors, confirmation, biochemical, luminescence, single concentration, uHTS hits (AID 434927); details: purified human IAP, CDP-Star luminescence, 30 min; at 8.3 µM; hits give high values;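 further: plate controls were DMSO wells with enzyme for no effect and wells lacking enzyme for full effect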
Sequence (P09923 whole entry, looked up): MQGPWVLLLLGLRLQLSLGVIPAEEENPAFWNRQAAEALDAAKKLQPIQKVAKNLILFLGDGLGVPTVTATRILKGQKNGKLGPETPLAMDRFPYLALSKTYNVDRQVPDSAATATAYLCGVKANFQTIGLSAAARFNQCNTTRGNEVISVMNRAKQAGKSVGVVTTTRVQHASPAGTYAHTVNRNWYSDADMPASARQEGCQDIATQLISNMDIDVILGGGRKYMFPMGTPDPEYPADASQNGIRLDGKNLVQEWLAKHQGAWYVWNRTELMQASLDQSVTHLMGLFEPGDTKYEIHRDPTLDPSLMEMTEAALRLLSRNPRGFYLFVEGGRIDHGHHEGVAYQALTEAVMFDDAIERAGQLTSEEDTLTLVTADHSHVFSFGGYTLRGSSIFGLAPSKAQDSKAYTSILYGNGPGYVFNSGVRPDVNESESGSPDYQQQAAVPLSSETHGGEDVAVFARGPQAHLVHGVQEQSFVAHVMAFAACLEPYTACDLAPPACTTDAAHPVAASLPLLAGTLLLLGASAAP

Structure (SMILES)	inhibition
CSCCC(NS(=O)(=O)c1ccc(C)cc1)C(=O)NNC(=O)c1csc(N2CCOCC2)n1 (stereo unspecified)	48.3% (active)
O=C(N/N=C/c1cccc([N+](=O)[O-])c1)c1nc2ccccc2c(=O)[nH]1	33.3% (active)
O=C(O)c1ccccc1C(=O)Nc1cc(-c2ccccc2)[nH]n1	61.7% (active)
Cc1cccc(-n2ncc3c(NNC(=O)c4ccco4)ncnc32)c1	-74.5%
NC(=O)c1ccc(NC(=O)C2CCCC2)cc1	-40.2%
Cc1cc2nc(C3CCN(Cc4nnnn4Cc4cccs4)CC3)[nH]c2cc1C	79.3% (active)
CN(CC(=O)Nc1ccccc1F)CC(=O)Nc1ccc(F)c(F)c1F	51.6% (active)
Nc1c(N2CCCC2)cc(Cl)c2nonc12	41.3% (active)
Cn1nnnc1N=N/C(=N/Nc1ccccc1)c1ccccc1	54.9% (active)
COc1ccccc1CNC(=O)CN(c1ccc(C)cc1)S(=O)(=O)c1c(C)noc1C	32.5% (active)
CCOC(=O)c1c(NC(=O)Cn2cc([N+](=O)[O-])cn2)sc2c1CCC2	-90.5%
O=c1c2c(-c3cccs3)csc2ncn1-c1ccc(Br)cc1	-112%
O=C(NNC(=S)NC1CCCCC1)c1ccccc1Br	-42.5%
Cc1ccc(O)c(N/C=C/C(=O)c2ccc(F)cc2)c1	-120%
COc1ccc(NC(=S)NNC(=O)c2nnn(-c3ccccc3)c2C)cc1	24% (active)
Cc1cc(Br)ccc1SCC(=O)OC/C(O)=C(\C#N)c1nc2ccccc2[nH]1	-67.4%
